Structures are written as SMILES. Out of some 350,000 compounds screened, about 1,600 (0.46%) were called active. Shown is part of a subset that was picked to be rich in actives. Unmarked numbers belong to inactive results.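 Rule for the calls: active = every replicate reaching a set inhibition limit, whatever the replicate mean (cut at about 25% in these data); inconclusive = mean inhibition reaches that limit but some replicates miss it; inactive = the rest.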

Protein AF-9 (Homo sapiens), sequence (P42568 whole entry, looked up): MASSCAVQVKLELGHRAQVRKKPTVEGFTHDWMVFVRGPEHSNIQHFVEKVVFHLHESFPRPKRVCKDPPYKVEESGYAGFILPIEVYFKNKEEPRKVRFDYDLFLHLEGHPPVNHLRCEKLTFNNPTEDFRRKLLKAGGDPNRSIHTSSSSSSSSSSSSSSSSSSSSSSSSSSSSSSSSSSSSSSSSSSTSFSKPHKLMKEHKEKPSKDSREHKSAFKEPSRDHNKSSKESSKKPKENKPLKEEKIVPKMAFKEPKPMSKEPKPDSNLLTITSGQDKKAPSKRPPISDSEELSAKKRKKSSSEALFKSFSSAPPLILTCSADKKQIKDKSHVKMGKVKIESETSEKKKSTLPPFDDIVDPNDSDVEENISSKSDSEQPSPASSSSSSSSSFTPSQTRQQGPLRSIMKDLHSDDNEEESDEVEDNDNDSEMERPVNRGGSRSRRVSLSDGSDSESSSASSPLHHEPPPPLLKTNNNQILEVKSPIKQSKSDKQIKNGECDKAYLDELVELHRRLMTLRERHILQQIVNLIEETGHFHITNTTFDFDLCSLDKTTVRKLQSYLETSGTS

This assay has as its target Protein AF-9 (Homo sapiens) (UniProt P42568). Nature of the assay: inhibitors of AF4 peptide binding to AF9, primary screen, biochemical, AlphaScreen, biotin-AF4 peptide, FLAG-AF9, single point (AID 651704).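 Note: 0% = plate neutral control median and 100% = total signal loss.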 The note with it: at 10 µM, hits give high values. (Alpha assays give light when donor and acceptor beads are brought close together.)
`CCC1(C)CC(CCNCc2ccc(N(C)C)cc2)(c2ccc(F)cc2)CCO1` (stereo not given): the inhibition (in general, the relative decrease from the control value, in per cent) was 28.4% (active). As to `O=C(NC[C@@H]1CC[C@H]2NC[C@H]2O1)C1CCCC1`, the inhibition was -2.73%. Next, `O=C(O)[C@@H]1[C@@H](CO)[C@@H]2Cn3c(ccc(-c4ccccc4F)c3=O)[C@H]1N2C(=O)c1cccnc1`: 1.92%; `O=C1NCN(c2ccccc2)C12CCN(C(c1cccs1)c1nnnn1C1CCCCC1)CC2` (stereo not given): 8.26%.

Consider `C[C@@H]1CN([C@H](C)CO)C(=O)CCCn2cc(nn2)CO[C@@H]1CN(C)C(=O)Oc1cccc2ccccc12`, for which the inhibition is -0.246%.

In the case of `Cc1ncoc1C(=O)NCC1=C(c2cccc3ccccc23)C[C@@H]2CC[C@H]1N2Cc1ccco1`, the inhibition is 3.14%.

Consider `CC(C)CN1Cc2cc(N3CCCCC3)ccc2-n2nncc2C1`, for which the inhibition is 6.47%.

As to `O=C1NC(=O)N(Cc2ccco2)C(=O)/C1=C\c1cccn1CCOc1ccccc1`, the inhibition was -1.69%. Next, `O=C1NC(=O)N(CCc2ccc(F)cc2)C(=O)/C1=C/C=C/c1ccccc1`: 7.75%.

`O=c1[nH]c2ccccc2n1C1CCN(C(c2ccnc3ccccc23)c2nnnn2Cc2ccccc2)CC1` (stereo not given): the inhibition is -0.349%. In the case of `O=c1[nH]c2ccccc2n1C1CCN(C(c2ccccc2)c2nnnn2Cc2ccccc2)CC1` (stereo not given), the inhibition was 2.84%. With `COC(=O)C1=C(c2ccc(OCc3ccccc3)cc2)C[C@@H]2CC[C@H]1N2C(=O)NCc1ccc(Cl)cc1`, the inhibition was -0.419%. Next, `CCOC(=O)[C@]12Cc3cc(OC)ccc3[C@H]1N(C(C)C)C(=O)c1ccccc12`: -1.49%; `CCOc1cccc(=NC2CCCCC2)c2c(C)[nH]c(C)c12`: 31.5% (active). On to `CSCCC(c1nnnn1C(C)(C)C)N1CCC(n2c(=O)[nH]c3ccccc32)CC1` (stereo not given), for which the inhibition is 14%. In the case of `Cc1cc2ccccn2c1C(C[N+](=O)[O-])c1c(F)cccc1Cl` (stereo not given), the inhibition is 25.5% (active).

As for `CCn1cc(CN2CCCC(C(=O)c3cccc(C(F)(F)F)c3)C2)cn1` (stereo not given), the inhibition is 0.062%. For `COc1ccc2c(c1)NP(=S)(c1ccccc1)N2` (stereo not given), the inhibition was -0.621%. Next, `O=C(O)COc1ccccc1/C=C1\C(=O)NC(=O)N(CCC2=CCCCC2)C1=O`: 51.4% (active); `COC(=O)[C@H]1[C@H](CO)[C@H]2Cn3c(ccc(-c4ccccc4F)c3=O)[C@@H]1N2C(=O)C1CCC1`: 1.06%.

Values taken from PubChem BioAssay AID651704 (Broad Institute, 2012).
